Screening results deposited in PubChem BioAssay by National Center for Advancing Translational Sciences (NCATS).
The list is not random: actives were taken first. Their share in the collection is about 3%.
TbPYK inhibitor: blocks Trypanosoma brucei pyruvate kinase. Q57TT1. TbPYK enzyme, Kinase-Glo Plus ATP luminescence, 45 min. Potency, µM (series often up to 76.8 µM), actives largely listed as inhibitors. hit rate 0.12% among 410,000; further: nearly all actives have a fitted effect of over 50% in size
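Luminescence from Kinase-Glo Plus, added after a 45-minute room-temperature reaction, served as the end-point read-out. The enzyme and substrate were preincubated with compound before ADP (130 uM final) initiated turnover. Concentration-effect curves came from normalized qHTS data.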
LmPK inh: LmPK (Leishmania mexicana) enzyme inhibition; purified LmPK, Kinase-Glo ATP luminescence, 1 h; Potency, µM (highest dose often 57.5 µM), usual class: inhibitors; hit rate 0.37% among 290,000
Target sequence (Q27686 whole entry, looked up): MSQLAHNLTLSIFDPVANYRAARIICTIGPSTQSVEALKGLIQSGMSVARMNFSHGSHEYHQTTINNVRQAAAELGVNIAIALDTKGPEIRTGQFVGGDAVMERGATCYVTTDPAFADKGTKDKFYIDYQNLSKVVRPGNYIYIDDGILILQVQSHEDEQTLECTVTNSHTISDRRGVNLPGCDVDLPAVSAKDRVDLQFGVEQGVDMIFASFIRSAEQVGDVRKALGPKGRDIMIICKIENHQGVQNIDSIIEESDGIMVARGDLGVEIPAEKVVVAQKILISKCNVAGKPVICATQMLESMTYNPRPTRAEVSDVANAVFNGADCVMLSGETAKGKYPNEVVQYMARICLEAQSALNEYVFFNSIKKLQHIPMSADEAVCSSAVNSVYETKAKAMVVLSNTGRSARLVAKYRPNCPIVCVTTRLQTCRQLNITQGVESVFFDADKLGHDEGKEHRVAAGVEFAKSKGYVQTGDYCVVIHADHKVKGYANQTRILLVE
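0.1 nM LmPK, 0.5 mM PEP, 0.1 mM ADP; 50 mM imidazole pH 7.2, 7 mM MgCl2, 50 mM KCl; 1 h RT. Kinase-Glo luminescence readout, normalized to no-enzyme (full inhibition) and uninhibited wells.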
RE007 growth inh: less growth of the S. pombe RE007 Vpr strain; AID 651644; hit rate 0.21% among 360,000; S. pombe RE007 Vpr strain, BacTiter-Glo ATP luminescence, 24 h; Potency, µM (doses to about 92.2 µM), most hits filed as inhibitors; active means well fitted falling curve with a large enough effect; inconclusive means small, poorly fitted or top-dose-only effect; inactive means no such curve, though single readings can be large or run the other way; further: nearly all actives have a fitted effect of over 50% in size
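Fission yeast strain RE007, carrying one chromosomally integrated HIV-1 vpr copy, was seeded at OD 0.01 in PMG+AL medium with 23 nL pinned compound. After 24 h at 30 °C and 99% humidity, viability was read by BacTiter-Glo luminescence.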
Sm TGR block: S. mansoni TGR enzyme inhibition | Q962Y6 | purified TGR, DTNB reduction, TNB absorbance 405 nm | Potency, µM (series often up to 114 µM), hits mostly inhibitors | hit rate 3% among 360,000 | AID 485364; further: nearly all actives have a fitted effect of over 60% in size
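TGR 20 nM + NADPH 100 uM (dispensed conc.), cpd preinc 15 min RT; start with NADPH (500 uM addition) then DTNB (15 mM addition). Kinetic TNB absorbance, 405 nm filter. Four-parameter Hill fit across titration.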
Numbers stand for hits; – = inactive; ? = inconclusive; · = no result shown; [ ] = another dose, or the depositor's remark. Unless noted, the call rests on the fitted dose curve; in most records, active means well fitted curve in the direction sought with a large enough effect; inconclusive means small, poorly fitted or top-dose-only effect, or another doubt; inactive means no such curve, though single readings can be large; an effect the other way counts as inactive or inconclusive.

SMILES | TbPYK inhibitor | LmPK inh | RE007 growth inh | Sm TGR block
CC(C)OCc1cc(CN2CCN(c3ccccc3)CC2)c(O)c2ncccc12 | – | · | · | ?
COC(=O)c1c(C)oc(C)c1S(=O)(=O)Nc1ccccc1 | – | – | – | –
CCOC(=O)c1c(CC(C)C)csc1NC(=O)COC(=O)c1cnc(C)cn1 | – | · | – | ·
N#CCCn1cc(C=C(C#N)C#N)c(-c2ccc(Cl)cc2)n1 | – | – | – | 1.3µM
C[C@]12c3[nH]c4cc(-c5ccco5)ccc4c3CCN1C(=O)[C@@H](CC(=O)NCc1cccc(C(F)(F)F)c1)C[C@@H]2C(=O)N1CCCCC1 | – | · | – | ·
CC1(c2nnc(-c3ccncc3)o2)CC(c2ccc([N+](=O)[O-])cc2)=NO1 (stereo not drawn) | – | – | – | 35.5µM
C=Cc1ccc(N=Cc2c(O)ccc3ccccc23)cc1 | – | – | – | 63.1µM
CCc1nc2c(OCc3ccc(Cl)cc3Cl)cccn2c1N(C=O)Cc1ccc(OC)cc1 | – | · | –[18.4 µM] | ·
COC(=O)c1c(C)oc(C)c1S(=O)(=O)NC(C)(C)C | – | – | – | 25.1µM
COCCOC(=O)C1=C(C)NC(=O)NC1c1ccc(-c2ccc(F)cc2)o1 (stereo not drawn) | – | – | – | 10µM
C=C/C(C)=C/CC1C(=C)CCC2C(C)(C(=O)O)CCCC12C (stereo not drawn) | – | – | – | 32µM
COc1ccc(C(Nc2ccccn2)c2oc(CO)cc(=O)c2O)cc1 (stereo not drawn) | ? | – | – | 2.8µM
O=S(NCc1ccco1)C12CC3CC(CC(C3)C1)C2 (stereo not drawn) | – | – | – | 22.4µM
Cc1cc(Cl)n2c(nc3cc(F)c(F)cc32)c1C#N | – | – | ? | 1.1µM
C=C[C@]1(C)C=C2CCC3[C@](C)(CCC[C@@]3(C)C(=O)O)C2CC1 (stereo partly drawn) | – | · | – | –
O=C(Nc1ccc2oc(-c3cccnc3)nc2c1)c1cccnc1 | – | – | – | –
S=c1[nH]nc(-c2cccs2)n1C1CCCCC1 | 7.08µM | 3.55µM | – | –
Fc1cccc(/C=C2\CCCC3=C2NC(=S)NC3c2cccc(F)c2)c1 (stereo not drawn) | ? | – | – | 20µM
CCCCc1oc2ccc(NS(C)(=O)=O)cc2c1C(=O)c1ccc(OCCCN(CCCC)CCCC)cc1 | – | · | · | ·
Cc1nc(S/C(=C\c2ccc(-c3ccc(C(=O)O)c(Cl)c3)o2)C(=O)O)n[nH]1 | ? | – | – | 35µM
N#CC1(C#N)C(c2ccccc2)OC23CCCCCC2C1(C#N)C(=N)O3 (stereo not drawn) | – | – | – | 25µM
Cc1ccc(NC(=O)c2ccccc2Cl)cc1-n1cnnn1 | – | – | – | –
COc1ccc(NC(=O)Cc2nnc(SCC(=O)Nc3nccs3)n2C)cc1 | – | – | – | –
N#Cc1ccc(NC(=O)C2Cc3ccccc3CN2S(=O)(=O)c2ccc(F)cc2)cc1 (stereo not drawn) | – | · | · | –
CO[C@H]1C[C@@H]2CC[C@@H](C)[C@@](O)(O2)C(=O)C(=O)N2CCCC[C@@H]2C(=O)O[C@H]([C@H](C)C[C@@H]2CC[C@H](OCCO)[C@H](OC)C2)CC(=O)[C@H](C)C=C(C)[C@@H](O)[C@@H](OC)C(=O)[C@H](C)C[C@H](C)C=CC=CC=C1C | – | · | · | ·
SMILES | TbPYK inhibitor | LmPK inh | RE007 growth inh | Sm TGR block
Cc1ccc(NC(=S)NCc2cccnc2)cc1 | – | – | – | ?
O=C(NC1CCCCC1)Oc1cc2oc(=O)sc2cc1Br | ? | – | ? | 3.16µM
COc1ncnc2sc(-c3ccccc3)cc12 | ? | 13µM | ? | –
S=c1[nH]nc(COc2ccccc2)n1C1CCCCC1 | ? | 12.6µM | – | –
CCCn1c(SCC(=O)NCc2ccco2)nnc1C(C)C | – | – | – | ?
CCN1C(=O)C(=C2C=C(C)OC(C)=C2)C(=O)N(CC)C1=S | – | – | – | –
CC(C)n1c(SCC(=O)NCc2ccco2)nnc1C1CC1 | – | – | – | 17.8µM
CCc1ccc(/C=C/C(=O)C2C(=O)c3ccccc3C2=O)cc1 | – | – | – | –
CCc1ccc(-n2nc(C)c3c(C)cc(=O)n(Cc4nc(-c5ccccc5)oc4C)c32)cc1 | – | · | · | –
Nc1sc(-c2ccccc2)cc1-c1n[nH]c(=S)n1C1CCCCC1 | – | – | – | –
COc1ccccc1CN1C[C@@H]2C[C@@H](c3ccccc3C)N3CCC[C@@]23C1=O | – | – | – | –
Oc1ccc(Cl)cc1C1=NNC(c2cc(Br)cc3c2OCOC3)C1 (stereo not drawn) | – | – | – | 25µM
CCOc1ccc(N2C(=O)CC(NC3CCN(C(=O)c4ccc(F)cc4)CC3)C2=O)cc1 (stereo not drawn) | – | – | ? | 17.8µM
COC(=O)c1c(C)oc(C)c1S(=O)(=O)N1CCCC1 | – | – | – | 50.1µM
COc1ccc(C(=O)NCCn2cc(SCC(=O)NCCc3ccc(OC)c(OC)c3)c3ccccc32)cc1 | – | · | · | –
CCOc1ccc(NC(=O)CN(C)C(=O)c2c(-c3ccccc3Cl)noc2C)cc1OCC | – | · | – | –
CCOC(=O)c1sc2nc(-c3ccco3)c3c(c2c1N)CC(C)(C)OC3 | ? | – | – | 0.891µM
Cc1cc2ccccn2c1C(C[N+](=O)[O-])c1ccc(N(C)C)cc1 (stereo not drawn) | – | – | – | ?
FC(F)(F)c1cccc(-c2noc(CN3CCOCC3)n2)c1 | – | – | – | –
COc1ccc(C(C)=O)cc1COC(=O)c1ccc2ccccc2n1 | – | – | – | 25.1µM
O=[N+]([O-])c1cc(S(=O)(=O)NCCN2CCOCC2)ccc1Sc1nnnn1-c1ccccc1 | – | – | – | 17.8µM
COc1ccc(C(c2oc(CO)cc(=O)c2O)c2oc(CO)cc(=O)c2O)cc1 | – | – | – | 35µM
COc1ccc(C(=O)CCC(=O)Nc2cc(Cl)c(O)c(Cl)c2)cc1 | – | – | – | 35µM
COc1ccccc1CN1CCCC2(CCN(C(=O)c3ccncc3)CC2)C1 | – | · | · | ·
Cc1ccccc1CN1C[C@@H]2C[C@@H](c3cnc(N4CCOCC4)s3)N3CCC[C@@]23C1=O | – | – | – | 16µM
SMILES | TbPYK inhibitor | LmPK inh | RE007 growth inh | Sm TGR block
CC(C)(C)C(=O)OCc1cc(=O)n2nc(C3CCCCC3)sc2n1 | – | · | · | –
CCCN(CC#CCOc1ccc(OC)cc1)CCC | – | – | – | 12.6µM
Cc1cc(C)n(CCC(=O)Nc2ccc(Cl)cc2)n1 | – | · | · | –
CCc1ccc(S(=O)(=O)c2nnn(-c3ccc(F)cc3)c2N)cc1 | – | · | · | –
CC(C)(C)NC(=O)C(c1ccncc1)N(Cc1cccs1)C(=O)Cn1nnc(-c2cccs2)n1 (stereo not drawn) | – | – | – | 50.1µM
O=C(O)c1ccc2c(c1)C1C=CCC1C(c1ccncc1)N2 (stereo not drawn) | – | – | – | 22.4µM
S=C(NCc1cccnc1)Nc1cc(Cl)cc(Cl)c1 | – | – | – | 28µM
CC(C)(C)NC(=O)C(c1ccc(O)cc1)N(Cc1ccco1)C(=O)Cn1nnc(-c2cccs2)n1 (stereo not drawn) | – | – | – | 17.8µM
O=C1OC(Nc2nc(-c3ccc(F)cc3)cs2)c2ccccc21 (stereo not drawn) | – | – | – | 3.98µM
COc1ccc([C@]23Cc4cc(C#N)ccc4C(O2)C2=C(CC4(CCCCC4)OC2=O)O3)cc1 | · | –[11.5 µM] | · | ?
CSc1nc(O)c(N=Nc2ccc(F)cc2F)c(=O)[nH]1 | – | 15.8µM | 25.1µM | –
Cc1ccc(-c2ccccc2)n1-c1cccc(C(=O)O)c1 | – | – | ? | 20µM
COc1cccc(-c2nc(CS(=O)CC(=O)NC3CCCCC3)c(C)o2)c1 (stereo not drawn) | – | – | – | 17.8µM
